Measured values as given in the supplement of paper PMC11417369.
In all, about 25,000 sequences were measured (“ln(normalized median fluorescence intensity)”: median about 9.3, highest 2% from about 10 on). The entries come from a sample that favours the highest values as a whole.

tested on: PF3D7_0420300 AP2 domain 1 (GST-tagged); experiment: gcPBM binding intensity (ln(normalized median fluorescence intensity)); higher = stronger DNA binding
Outline: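 Binding intensity values are the highest Masliner-normalised natural-log median intensity among replicate spots of either probe orientation. The binding step lasted 1 h in 1× PBS with 1% milk, 0.2 mg/ml BSA, 0.5% salmon testes DNA and 0.03% Triton X-100, using GST-tagged P. falciparum DNA-binding domains expressed in E. coli on an Agilent 4 × 180k array of primer-extended double-stranded 36-bp intergenic genomic probes plus negative controls. Alexa488 anti-GST antibody and a 488 nm scan detected bound protein.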

| Sequence | gcPBM binding intensity (ln) |
| --- | --- |
| TATATAAATAGACACACACACACCTTATAATTACTA [CACACA_site7828] | 10 |
| TATATATTTATTTATAGTACACTATTTATGAAAACC [XGTACX_site3062] | 9.1 |
| AAGCACAAAAAATACACACACAAAAAATAAAAAAAG [CACACA_site1840] | 10.1 |
| GTTTGGTGGTGTTTTGGTACGTACGGGGGGGTATGT [XGTACX_site1983] | 10.9 |
| TATAAATATTTATACACACACATATATTTATATATC [CACACA_site6366] | 9.82 |
| TGAGATAACAAAAGTTGTACTTTTTTTTTTTTTTTT [XGTACX_site3004] | 8.89 |
| ATAAATTCATTATATTGTACAAACAAATGAAAAAAA [XGTACX_site8304] | 9.09 |
| AAAAAAAAAAAAAACACACACACAAAATAAACAAAC [CACACA_site2720] | 10.3 |
| AACGCACGAGGACACACACACATATTTATATTTATA [CACACA_site6608] | 9.87 |
| AATAAACATATATACACACACAAAAAAAAAAACATA [CACACA_site424] | 10.2 |
| TCATTTCACAGACACACACACACAATATATTTCCTT [CACACA_site9295] | 10.2 |
| TATCTCATAGTATACACACACACACCCACCCATATA [CACACA_site1739] | 10.4 |
| CATATACGCAAACACACACACATATATATATATATA [CACACA_site501] | 10 |
| TACCTTTATTAATAAAGTACATTAATCTGTGTATAC [XGTACX_site8720] | 9.09 |
| TTAAACTTGAAACACACACACACACCGATATAAAAA [CACACA_site4578] | 10.2 |
| AAAAAAAAAAAAAACACACACACACCCAAATACATA [CACACA_site708] | 9.87 |
| CTTTTTTTAATGATAACACACATGTTGTGCATAGAC [CACACA_site3270] | 9.32 |
| ATAAATTAAAAACACACACACATCTGGATACCCCTA [CACACA_site5780] | 10.1 |
| AAAAAAAAAAAAAACACACACACACCCATACCCATA [CACACA_site5577] | 10.1 |
| ATAATTTGGAAACACACACACACACCCACATATATA [CACACA_site2286] | 10.3 |
| TATTGTAGAGGCAAAAGTACACATTTAATAATTTCC [XGTACX_site1151] | 9.23 |
| ACAAAATAAAAACACACACACAAACACAAAAAAATA [CACACA_site3390] | 10.3 |
| CTTATATATTGCCCTTCACACACACCCATATATATA [CACACA_site8795] | 10.1 |

| Sequence | gcPBM binding intensity (ln) |
| --- | --- |
| TTAATGGCAAAATAGGCACACACACCGATACATATA [CACACA_site8263] | 9.91 |
| AGCTCTTGTCATTTTGCACACACACCCGTATAGGTT [CACACA_site3056] | 10 |
| CATACTGTTATAAAATGTACGCATATACACACACAT [XGTACX_site7256] | 9.89 |
| GCATATGTTCAGCGTTGTACATAAAAAAAAACATAT [XGTACX_site5974] | 9.07 |
| TACAGACATACATACACACATACATATATATATATA [CACACA_site1940] | 9.67 |
| AAATATAAATGGTAATACACATACACACACACATAC [XGTACX_negctrl_site459] | 10.2 |
| TATAATCATAAATACACACACATATATATATATATA [CACACA_site5224] | 9.54 |
| TTAAATATAAAAAGTAGTACATTTATATTTACCATA [XGTACX_site2962] | 8.96 |
| AGCTAATATATCTTATATTCATATAAAAAAATATAT [CACACA_negctrl_site1786] | 8.94 |
| CTATTTCATGGACACACACACACAAACAAACATATA [CACACA_site4696] | 10.2 |
| TACACGCATAAACACACACACACACCCATATATATA [CACACA_site8114] | 10.4 |
| TATATAAATATACACCCACACACATATATATATATA [CACACA_site9247] | 9.63 |
| AAATTTGGCAAACACACACACACACCCACAGAGACA [CACACA_site4490] | 10.3 |
| TTATTTTTTCAAGAATGTACTTACGAATTGTCGTAT [XGTACX_site1363] | 8.78 |
| CTTTTTAATAAATATACACACACAAAAAAAAAAAAA [CACACA_site9316] | 9.73 |
| AATAAGAAAACAAATGCACACCATTTATATAGATTA [CACACA_site8261] | 9.56 |
| TATATATATATGTGTATACACACCTGATAAAGGTAT [CACACA_site2653] | 9.42 |
| TTAAACCGTGGGAGCACACACACACCCAGACACATA [CACACA_site4337] | 9.86 |
| CGCATACACAGACACACACACACATATAAATATGTA [CACACA_site6444] | 9.92 |
| AAAAATAAAAATTGCACACTAAAAAATTACGCACGA [CACACA_site3418] | 9.59 |
| TATTTATTAAAACACACACACACACCGACAAAATAA [CACACA_site4293] | 10.1 |
| ATCCTACTATGTTATACACACAATTACTTTTTTCTC [CACACA_site3712] | 9.86 |
| AGCCATTAATTCTCTACACACCTTTATGTTATTTAG [CACACA_site3635] | 9.71 |

| Sequence | gcPBM binding intensity (ln) |
| --- | --- |
| TTGTTATAGAAGCATTCACACACACCCATACATACA [CACACA_site8414] | 9.87 |
| CATATACAGAAACACACACACACATAAATAAATATA [CACACA_site1343] | 10.3 |
| ATTACATTTTTGTTTTGTACATATATTTTATAAACA [XGTACX_site494] | 9.34 |
| AGAGATATAAGAAAAGCACACACACCCAAAAAAAAA [CACACA_site8917] | 9.92 |
| GAGAAATTTATACATACACACATATAAATATTATAG [CACACA_site7819] | 9.6 |
| ATATAATTATATTCCATACACACATATATTTAAAGG [CACACA_site2958] | 9.42 |
| ATAAAAATAAAAAGTGTGCACACAAAAATATATATA [GTGCAC_site9931] | 9.9 |
| TAAATTAAAAAAAATACACACACACCGACACATATA [CACACA_site9084] | 10 |
| TTTGATAAATGATACACACACAATATTTATAAAATA [CACACA_site7040] | 9.72 |
| TGCAACAAAATAAACACACACACACTAACACAAAAA [CACACA_site7567] | 10.1 |
| AAAAGATGCGCATACACACAGATGAATAACAAAAAA [CACACA_site6865] | 9.74 |
| TGGTAATACCCATACACACACACATACACATATATA [CACACA_site8877] | 10.1 |
| CGCGCACACGGACACACACACACACGGATATAAATA [CACACA_site7102] | 10.2 |
| TACACCCACCAACACACACACACACTAATAAAAAAA [CACACA_site8060] | 10.1 |
| CAAACAAACGGACACACACACACACCCAAAAATGAT [CACACA_site5363] | 10.1 |
| TTATATATTAAGAAATGTACGAAAAAAAAAATTATA [XGTACX_site3893] | 9.2 |
| CAACATTTGAGACACACACACATACAAACAAACAAA [CACACA_site7538] | 10 |
| AAACAAATAAAATTTATTAAAAAGGTCATATTATTA [CACACA_negctrl_site85] | 9.12 |
| CACAGTGATATAAAAACACACATGAATTATAATTTC [CACACA_site1667] | 9.43 |
| TTTTTTATTTTGTGCACACACATAAAAATATATATA [CACACA_site761] | 9.5 |
| AAGATAATTACGCACACACACACACGCCCACAACTA [CACACA_site7255] | 10.2 |
| AAAATTAAAATATATACACACATATATATATTAAAT [CACACA_site4419] | 9.57 |
| TTTCTTTTTTTTTTTATTTACCTGAATTATGTATTA [TGCATGCA_negctrl_site345] | 9.24 |

| Sequence | gcPBM binding intensity (ln) |
| --- | --- |
| CATACATACAAACACACACACATATATATATATATA [CACACA_site43] | 9.86 |
| AAGAATTATATTAATAGTACATATATATTAATTTAT [XGTACX_site5713] | 9.08 |
| AAAACACTTATGGATTGTACAATAAAAATTATATTA [XGTACX_site7042] | 9.26 |
| ATATTATTGTAGAAATGTACATATATATATATATAT [XGTACX_site1882] | 9.31 |
| TTTTAACATAGAAGTACACACATATAATCAATCATA [CACACA_site5313] | 9.6 |
| CGTATGTATATATATATACACACTTCTGTGATACGA [CACACA_site1949] | 9.33 |
| CCCATGCATTTTTGCACACACATATATTTATAAATA [CACACA_site6785] | 9.58 |
| TTTTACTTAAAACACACACACACAAAAAAAAAAAAA [CACACA_site947] | 9.96 |
| CATATATACACATACACACACACACGGACACGCACA [CACACA_site6910] | 10.2 |
| AATACTTACCAAAATACACACACACCCAAAATATAT [CACACA_site8559] | 10.1 |
| TATTTATTAAGACACACACACACACGCACAAAATAA [CACACA_site6254] | 10.2 |
| AATTTTATATATATATGTACATATTTATATGCTTAT [XGTACX_site8180] | 9.4 |
| CATATATTATTATATGCACACATGAAAATATACAAA [CACACA_site2795] | 9.49 |
| GTAGAGCATAATAAAACACACACATACATACATATA [CACACA_site8217] | 9.84 |
| AAAAAAAAAAAAAACACACACACACCCAAATATATA [CACACA_site1169] | 10.1 |
| TAAATAAATTTATACACACACACACCCATATATATA [CACACA_site849] | 10.2 |
| CATATAAATAAATACACACACACACGCCTTATAATT [CACACA_site7830] | 10.2 |
| ATAATCCTTAAACACACACACACACTAATAAATAAA [CACACA_site8052] | 10.2 |
| AACAACTATTACTGCACACATTCTTACACTATATAA [CACACA_site654] | 9.75 |
| ATAAATACATATAAAAGTACACACACACACATATAT [XGTACX_site1744] | 10.4 |
